In PubChem BioAssay AID720517 (National Center for Advancing Translational Sciences (NCATS), 2013):
Results filed as inconclusive are left out. A call without a number means that no potency is given here. The source made the active and inactive calls. The call rests on the fitted dose curve; in most records, active means well fitted activation curve with a large enough effect; inconclusive means small, poorly fitted or top-dose-only effect; inactive means flat fitted curve, though single readings scatter.

Assay: qHTS for Inhibitors of Cell Surface uPA Generation: FP59 Counterscreen for Cherry-picked Compounds
Conditions: FP59 anthrax toxin cytotoxicity counterscreen, cells; series mostly up to 115 µM
Potency means the concentration at half of the fitted maximal effect.

SMILES	Potency
CC(=O)n1cc(/C=N/NC(=O)c2ccc([N+](=O)[O-])cc2)c2ccccc21	inactive
COc1cccc(C2CC(c3ccc(C)cc3)n3ncnc3N2)c1 (stereo unspecified)	inactive
CCc1ccc(N2CC(C(=O)Nc3ccc4c(c3)OCO4)CC2=O)cc1 (stereo unspecified)	inactive
Cc1ccc(C)c(N2N=C(C(=O)N(CC(C)C)c3c(N)n(Cc4ccccc4)c(=O)[nH]c3=O)CCC2=O)c1	inactive
Cc1cccn2c(CNCC(C)Oc3cccnc3)c(C(=O)N3CCOCC3)nc12 (stereo unspecified)	inactive
Cc1cc(C)n2c(SCC#N)nnc2n1	inactive
COc1ccc(CNC(=O)C2(CC3CC(c4ccccc4)=NO3)CCNCC2)cc1 (stereo unspecified)	inactive
Cn1c(SCC(=O)NNC(=O)c2ccc(Br)cc2)nnc1-c1cccnc1	inactive
O=C1C=C(NNC(=O)c2ccncc2)CC(c2ccccc2)C1 (stereo unspecified)	inactive
C#CCN1C=C(C(=O)OCC)C(C)NS1(=O)=O (stereo unspecified)	inactive
CCC(NC(=S)NCc1ccc(F)cc1)c1ccccc1 (stereo unspecified)	inactive
CC(C)OC(=O)c1ccc(N2CCN(c3ccccc3F)CC2)nc1	inactive
O=C(C[C@H]1C[C@H](C(=O)N2CCOCC2)[C@@]2(CCC3CCCC3)c3[nH]c4cc(-c5ccco5)ccc4c3CCN2C1=O)NCc1cccc(C(F)(F)F)c1	inactive
COc1cc(C2/C(=C(\O)c3ccc4c(c3)CC(C)O4)C(=O)C(=O)N2CC2CCCO2)cc(OC)c1OC (stereo unspecified)	inactive
CCn1nc(C)c(CNC(=O)C2CCC(=O)N(CCc3ccc(OC)cc3)C2)c1C (stereo unspecified)	inactive
COc1ccc(Cc2nnc(NC(=O)Nc3ccc(F)cc3)s2)cc1	inactive
CCOC(=O)N1CCc2c(sc3nc4n(c(=O)c23)N=C(C)CS4)C1	inactive
O=C(NCc1ccco1)/C(=C\c1cccs1)NC(=O)c1ccccc1	inactive
Cc1ccc(CC2CC(=O)N(c3cc(C)ccc3C)C2=O)cc1 (stereo unspecified)	inactive
CCN(CC)CC(=O)Nc1sc2c(c1C(=O)c1ccccc1OC)CCC2	16.5 µM (active)
CC(=O)Nc1ccc(NC(=O)CCCCCN2C(=O)c3ccccc3C2=O)cc1	inactive
